# Measurements from PubChem BioAssay.
# The source made the active and inactive calls.
# Assays:
# [1] = system: PRMT1 (protein arginine N-methyltransferase 1); assay: PRMT1 binders on small-molecule microarrays, primary screen, biochemical, small-molecule microarray, 635 nm fluorescence (AID 1088); settings: small-molecule microarray binding, higher = more signal;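 further: binding of Prmt1 protein to compounds spotted on small-molecule microarray slides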
# [2] = yeast growth modulation, basal conditions, primary screen, YJM789 clinical isolate, OD600, 24 h (AID 1089);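 further: growth of clinical yeast isolate S. cerevisiae YJM 789 seeded 1000 cells per well; test concentration not given here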; settings: S. cerevisiae YJM789 growth, higher = more signal, called active from +8 up or from −8 down
# [3] = fission yeast growth modulation, primary screen, strain 972, OD600, 24 h, no modulator (AID 1090);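 further: basal condition with compound alone and no growth modifier present; test concentration not given here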; settings: S. pombe 972 growth, higher = more signal, called active from +8 up or from −8 down
# [4] = S. cerevisiae growth modulation with rapamycin, primary screen, strain BY4716, OD600, 96 h (AID 1091); settings: higher = more signal, called active from +8 up or from −8 down; further: test concentration not given here
# [5] = molecular target: Torsin-1A-interacting protein 2 (Homo sapiens) (UniProt Q8NFQ8); assay: LULL1 binders on small-molecule microarray, primary screen, cell lysate, human LULL1 lysate, 635/667 nm fluorescence (AID 1092); settings: hLULL1 lysate binding, 635 nm fluorescence, higher = more signal;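 further: probe is lysate of COS7 cells overexpressing human LULL1; score merges per-feature 667 nm fluorescence with signal-to-noise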
# [6] = E. coli growth modulation, two-sided OD650, primary screen, E. coli filamentation project, strain DRC41, 24 h (AID 1093); settings: OD650, 24 h, higher = more signal, called active from +8 up or from −8 down;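 further: MC1000 strain lacking acrAB efflux and sulA so SOS filamentation is blocked; test concentration not given here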
# [7] = small-molecule microarray binders of probe aLefty2, primary screen, biochemical, biotinylated probe, 635/667 nm fluorescence (AID 1094); settings: higher = more signal;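 further: score merges spot fluorescence near 667 nm with spot signal-to-noise ratio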
# [8] = system: Noggin (protein binding on small-molecule microarray); assay: Noggin binders on small-molecule microarray, primary screen, biochemical, 635/667 nm fluorescence (AID 1095); settings: 635 nm fluorescence, higher = more signal;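 further: score merges 667 nm feature fluorescence with signal to noise over triplicate slides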
# [9] = molecular target: Neurogenic locus notch homolog protein 3 (Homo sapiens) (UniProt Q9UM47); assay: NOTCH3 binders on small-molecule microarray, primary screen, biochemical, 635/667 nm fluorescence (AID 1096); settings: NOTCH3 binding, 635 nm fluorescence, higher = more signal
# [10] = small-molecule microarray binders of probe aEGFR, primary screen, biochemical, biotinylated probe, 635/667 nm fluorescence (AID 1097); settings: higher = more signal;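 further: probe is a biotinylated anti-EGFR antibody binding compounds printed on slides; score combines fluorescence near 667 nm and signal to noise of each spot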
# [11] = system: Plasmodium falciparum Sir2 (PF13_0152, Sir2A); assay: pfSir2 binders on small-molecule microarrays, primary screen, biochemical, small-molecule microarray, 635 nm fluorescence (AID 1098); settings: small-molecule microarray binding, fluorescence 635 nm; higher = more signal;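 further: score merges spot fluorescence intensity with its signal-to-noise ratio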
# [12] = small-molecule microarray binders of probe aDKK1, primary screen, biochemical, biotinylated probe, 635/667 nm fluorescence (AID 1099); settings: higher = more signal;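 further: score merges 667nm spot fluorescence with signal to noise across triplicate slides; reference of the scale not given here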
# [13] = small-molecule microarray binders of probe aCHRDL2, primary screen, biochemical, biotinylated probe, 635/667 nm fluorescence (AID 1100); settings: higher = more signal
# [14] = splicing luciferase reporter signal modulators, primary screen, spliceosome inhibition project, cell-based, HEK293, splice +/- reporter (AID 1101); settings: luminescence, 24 h, higher = more signal, called active from +8 up or from −8 down;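 further: HEK293 cells carrying a splicing-competent luciferase reporter gene; test concentration not given here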
# [15] = molecular target: Fibroblast growth factor 10 (Homo sapiens) (UniProt O15520); assay: FGF10 binders on small-molecule microarrays, primary screen, biochemical, small-molecule microarray, 635 nm fluorescence (AID 1102); settings: FGF10 binding, fluorescence 635 nm, higher = more signal
# [16] = system: glycogen synthase kinase-3 (GSK3A per assay name; protocol says GSK3B); assay: GSK3 binders on small-molecule microarrays, primary screen, biochemical, small-molecule microarray, 635 nm fluorescence, GSK3A (AID 1103); settings: small-molecule microarray binding, fluorescence 635 nm; higher = more signal; further: the record names both GSK3A and GSK3B
# [17] = molecular target: Epidermal growth factor receptor (Homo sapiens) (UniProt P00533); assay: EGFR binders on small-molecule microarrays, primary screen, biochemical, small-molecule microarray, 635 nm fluorescence (AID 1104); settings: EGFR binding, higher = more signal;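 further: score merges 667 nm emission intensity with spot signal to noise over triplicate slides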
# [18] = molecular target: Follistatin-related protein 3 (Homo sapiens) (UniProt O95633); assay: FSTL3 binders on small-molecule microarrays, primary screen, biochemical, small-molecule microarray, 635 nm fluorescence (AID 1105); settings: FSTL3 binding, higher = more signal;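 further: score merges emission near 667 nm and signal to noise per printed spot across three slides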
# [19] = molecular target: Dickkopf-related protein 1 (Homo sapiens) (UniProt O94907); assay: DKK1 binders on small-molecule microarrays, primary screen, biochemical, small-molecule microarray, 635 nm fluorescence scan (AID 1106); settings: DKK1 binding, higher = more signal;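 further: score merges emission near 667 nm with signal to noise over three replicate slides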
# [20] = system: Inhibin beta A chain (activin A); assay: INHBA (activin A) binders on microarrays, primary screen, biochemical, small-molecule microarray, 635 nm fluorescence scan (AID 1107); settings: small-molecule microarray binding, higher = more signal;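 further: mouse activin A protein probed at 4.33 µg/mL on printed slides; score merges bound-protein fluorescence near 667 nm with spot signal-to-noise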
# Sequence of Dickkopf-related protein 1 (Homo sapiens) (O94907 whole entry, looked up): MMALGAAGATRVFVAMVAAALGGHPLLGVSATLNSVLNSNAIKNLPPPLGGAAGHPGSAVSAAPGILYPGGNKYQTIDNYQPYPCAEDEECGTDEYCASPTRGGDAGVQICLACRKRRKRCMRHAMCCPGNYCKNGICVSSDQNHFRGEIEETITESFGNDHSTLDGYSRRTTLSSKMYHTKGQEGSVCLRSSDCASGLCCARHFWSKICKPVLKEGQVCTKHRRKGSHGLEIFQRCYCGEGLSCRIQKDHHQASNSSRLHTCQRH
# Sequence of Torsin-1A-interacting protein 2 (Homo sapiens) (Q8NFQ8 whole entry, looked up): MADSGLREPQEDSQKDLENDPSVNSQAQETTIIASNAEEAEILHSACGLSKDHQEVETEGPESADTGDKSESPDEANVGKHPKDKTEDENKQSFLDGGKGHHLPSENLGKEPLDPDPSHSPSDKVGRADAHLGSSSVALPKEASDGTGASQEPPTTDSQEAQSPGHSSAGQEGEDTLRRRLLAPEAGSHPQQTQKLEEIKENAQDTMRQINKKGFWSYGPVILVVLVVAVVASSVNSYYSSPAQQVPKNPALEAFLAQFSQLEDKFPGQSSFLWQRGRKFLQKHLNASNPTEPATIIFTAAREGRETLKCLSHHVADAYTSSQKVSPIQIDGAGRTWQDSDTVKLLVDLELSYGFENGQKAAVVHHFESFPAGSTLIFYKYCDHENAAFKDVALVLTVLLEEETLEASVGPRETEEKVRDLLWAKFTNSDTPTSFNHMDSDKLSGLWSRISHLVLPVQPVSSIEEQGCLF
# Sequence of Epidermal growth factor receptor (Homo sapiens) (P00533 whole entry, looked up): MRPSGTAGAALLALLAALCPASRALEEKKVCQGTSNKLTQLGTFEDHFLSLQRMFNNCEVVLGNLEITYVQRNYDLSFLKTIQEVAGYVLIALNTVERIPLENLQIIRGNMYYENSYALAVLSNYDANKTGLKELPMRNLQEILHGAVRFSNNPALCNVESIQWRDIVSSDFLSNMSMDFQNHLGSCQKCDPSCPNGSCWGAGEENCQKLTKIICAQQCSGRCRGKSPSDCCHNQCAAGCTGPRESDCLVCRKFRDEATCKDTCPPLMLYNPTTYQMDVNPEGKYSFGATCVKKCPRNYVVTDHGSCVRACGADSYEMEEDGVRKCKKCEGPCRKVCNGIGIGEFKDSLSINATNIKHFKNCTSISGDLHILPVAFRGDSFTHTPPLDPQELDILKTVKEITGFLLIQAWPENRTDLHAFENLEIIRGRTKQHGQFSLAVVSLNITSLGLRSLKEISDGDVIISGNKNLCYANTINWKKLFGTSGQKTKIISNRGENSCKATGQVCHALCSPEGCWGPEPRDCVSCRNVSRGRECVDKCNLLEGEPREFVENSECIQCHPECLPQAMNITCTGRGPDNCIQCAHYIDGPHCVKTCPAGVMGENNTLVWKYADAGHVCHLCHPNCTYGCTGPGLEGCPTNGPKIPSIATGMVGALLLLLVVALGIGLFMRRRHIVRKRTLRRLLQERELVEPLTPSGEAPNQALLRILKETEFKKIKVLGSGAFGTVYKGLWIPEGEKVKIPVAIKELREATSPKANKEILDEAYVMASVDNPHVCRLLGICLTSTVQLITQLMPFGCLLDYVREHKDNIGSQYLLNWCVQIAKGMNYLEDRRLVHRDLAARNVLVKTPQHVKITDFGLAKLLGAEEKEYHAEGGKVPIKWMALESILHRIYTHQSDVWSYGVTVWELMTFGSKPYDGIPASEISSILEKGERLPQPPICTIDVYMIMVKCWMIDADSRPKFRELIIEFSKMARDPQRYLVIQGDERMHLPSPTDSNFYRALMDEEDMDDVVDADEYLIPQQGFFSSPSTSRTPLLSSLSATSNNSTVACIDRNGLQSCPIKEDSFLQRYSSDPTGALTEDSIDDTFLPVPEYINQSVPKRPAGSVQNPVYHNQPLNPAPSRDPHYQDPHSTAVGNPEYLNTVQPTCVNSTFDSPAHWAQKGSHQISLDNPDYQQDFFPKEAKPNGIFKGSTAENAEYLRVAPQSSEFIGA
# Sequence of Neurogenic locus notch homolog protein 3 (Homo sapiens) (Q9UM47 whole entry, looked up): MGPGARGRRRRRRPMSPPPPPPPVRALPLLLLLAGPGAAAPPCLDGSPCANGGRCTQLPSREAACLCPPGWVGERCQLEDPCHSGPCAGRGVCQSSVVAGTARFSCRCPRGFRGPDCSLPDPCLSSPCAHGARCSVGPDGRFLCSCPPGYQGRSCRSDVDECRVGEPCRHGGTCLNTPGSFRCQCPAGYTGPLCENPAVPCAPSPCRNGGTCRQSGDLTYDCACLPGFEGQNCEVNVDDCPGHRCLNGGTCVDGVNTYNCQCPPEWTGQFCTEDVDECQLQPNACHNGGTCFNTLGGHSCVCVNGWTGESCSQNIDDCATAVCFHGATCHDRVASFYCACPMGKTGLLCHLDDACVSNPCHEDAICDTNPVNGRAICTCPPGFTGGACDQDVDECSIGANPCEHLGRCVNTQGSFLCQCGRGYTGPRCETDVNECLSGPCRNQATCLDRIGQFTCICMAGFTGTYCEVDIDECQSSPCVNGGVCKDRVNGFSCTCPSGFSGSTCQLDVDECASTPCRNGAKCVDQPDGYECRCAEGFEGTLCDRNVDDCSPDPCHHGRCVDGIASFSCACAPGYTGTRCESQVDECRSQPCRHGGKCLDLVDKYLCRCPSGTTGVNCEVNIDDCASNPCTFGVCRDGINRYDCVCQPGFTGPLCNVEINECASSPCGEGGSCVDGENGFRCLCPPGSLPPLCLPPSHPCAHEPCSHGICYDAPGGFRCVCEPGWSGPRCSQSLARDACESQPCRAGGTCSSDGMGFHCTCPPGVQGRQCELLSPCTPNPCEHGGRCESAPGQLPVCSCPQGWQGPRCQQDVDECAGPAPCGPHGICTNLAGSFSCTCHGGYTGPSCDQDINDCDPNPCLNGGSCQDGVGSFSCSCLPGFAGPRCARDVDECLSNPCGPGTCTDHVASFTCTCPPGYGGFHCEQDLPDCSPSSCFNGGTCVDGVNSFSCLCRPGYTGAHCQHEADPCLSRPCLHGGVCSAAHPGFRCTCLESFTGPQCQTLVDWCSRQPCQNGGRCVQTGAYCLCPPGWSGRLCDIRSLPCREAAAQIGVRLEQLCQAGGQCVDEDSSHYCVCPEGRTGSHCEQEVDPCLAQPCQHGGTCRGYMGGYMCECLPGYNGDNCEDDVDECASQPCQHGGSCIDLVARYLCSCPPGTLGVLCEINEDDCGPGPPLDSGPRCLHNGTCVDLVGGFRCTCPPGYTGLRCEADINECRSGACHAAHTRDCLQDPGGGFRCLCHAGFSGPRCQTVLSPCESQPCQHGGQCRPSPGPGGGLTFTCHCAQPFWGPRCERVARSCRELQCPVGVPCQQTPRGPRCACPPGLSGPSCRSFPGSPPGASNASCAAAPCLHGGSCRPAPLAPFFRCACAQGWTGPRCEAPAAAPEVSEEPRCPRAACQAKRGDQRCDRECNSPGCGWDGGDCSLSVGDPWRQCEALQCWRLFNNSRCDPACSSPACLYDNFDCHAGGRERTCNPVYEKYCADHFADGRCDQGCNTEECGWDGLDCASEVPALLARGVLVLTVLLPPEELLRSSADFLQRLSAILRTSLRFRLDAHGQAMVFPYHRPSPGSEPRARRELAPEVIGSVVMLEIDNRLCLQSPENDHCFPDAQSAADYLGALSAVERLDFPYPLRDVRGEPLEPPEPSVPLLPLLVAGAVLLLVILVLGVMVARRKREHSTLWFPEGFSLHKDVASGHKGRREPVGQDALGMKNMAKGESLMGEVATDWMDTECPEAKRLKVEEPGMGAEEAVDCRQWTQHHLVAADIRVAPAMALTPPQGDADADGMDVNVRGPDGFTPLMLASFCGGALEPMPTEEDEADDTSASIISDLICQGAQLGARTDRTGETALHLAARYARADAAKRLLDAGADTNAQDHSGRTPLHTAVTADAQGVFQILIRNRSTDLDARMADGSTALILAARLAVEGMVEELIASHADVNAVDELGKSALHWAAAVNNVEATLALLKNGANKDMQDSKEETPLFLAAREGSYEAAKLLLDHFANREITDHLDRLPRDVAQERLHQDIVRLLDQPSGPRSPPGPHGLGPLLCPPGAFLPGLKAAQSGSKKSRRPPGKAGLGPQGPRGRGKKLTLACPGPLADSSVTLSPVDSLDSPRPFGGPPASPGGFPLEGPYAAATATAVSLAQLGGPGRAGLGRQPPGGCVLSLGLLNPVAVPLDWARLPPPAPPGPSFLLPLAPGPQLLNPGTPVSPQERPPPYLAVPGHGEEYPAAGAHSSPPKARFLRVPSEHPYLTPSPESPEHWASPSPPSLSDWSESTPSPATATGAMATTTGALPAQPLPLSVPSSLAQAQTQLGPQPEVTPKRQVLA
# Sequence of Fibroblast growth factor 10 (Homo sapiens) (O15520 whole entry, looked up): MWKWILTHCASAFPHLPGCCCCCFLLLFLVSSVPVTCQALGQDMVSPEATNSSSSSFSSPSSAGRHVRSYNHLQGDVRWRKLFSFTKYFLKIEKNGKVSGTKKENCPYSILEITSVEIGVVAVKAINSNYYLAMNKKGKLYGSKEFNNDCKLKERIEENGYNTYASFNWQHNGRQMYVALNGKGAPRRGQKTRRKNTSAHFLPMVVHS
# Sequence of Follistatin-related protein 3 (Homo sapiens) (O95633 whole entry, looked up): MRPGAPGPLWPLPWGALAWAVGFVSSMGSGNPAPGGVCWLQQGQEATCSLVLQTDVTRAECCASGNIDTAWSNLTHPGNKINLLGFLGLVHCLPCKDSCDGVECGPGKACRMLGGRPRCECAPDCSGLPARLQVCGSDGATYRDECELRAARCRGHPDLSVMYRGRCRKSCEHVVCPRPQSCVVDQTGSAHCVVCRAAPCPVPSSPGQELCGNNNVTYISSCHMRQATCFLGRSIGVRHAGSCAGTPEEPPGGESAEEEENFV
SMILES,composite z-score [1],z-score [2],z-score [3],z-score [4],composite z-score [5],z-score [6],composite z-score [7],composite z-score [8],composite z-score [9],composite z-score [10],composite z-score [11],composite z-score [12],composite z-score [13],z-score [14],composite z-score [15],composite z-score [16],composite z-score [17],composite z-score [18],composite z-score [19],composite z-score [20]
CN1C(=O)C2C=CC(C(O)c3ccc(-c4ccccc4)s3)N(Nc3ccccc3)C2C1=O (stereo not given),0.932,-1.29 (inactive),0.447 (inactive),0.164 (inactive),2.91,-0.576 (inactive),0.182,-0.399,1.11,-0.0043,1.27,0.644,1.1,1.43 (inactive),0.737,0.703,0.138,0.898,-0.0947,1.23
CO[C@H]1O[C@H](CO)[C@@H](OC(=O)Nc2ccc3c(c2)OCO3)[C@@H]2OC(=O)[C@@H](Cc3ccccc3)C/C=C/C[C@H](Cc3ccccc3)C(=O)O[C@@H]12,1.48,1.17 (inactive),0.78 (inactive),2.27 (inactive),1.29,0.156 (inactive),-0.0562,0.566,0.887,0.0528,0.915,0.0902,0.259,0.216 (inactive),1.39,0.708,0.342,0.817,0.401,0.996
CCCCC(=C=CC[C@@H](O)c1cccc(OCCO)c1)CCO,0.468,0.633 (inactive),0.111 (inactive),-0.238 (inactive),0.111,0.863 (inactive),-0.179,-0.0301,0.098,-0.152,1.36,-0.252,0.254,0.413 (inactive),0.504,-0.224,-0.556,-0.254,-0.591,0.134
CC(=O)n1cc(C(O)C2C=CC3C(=O)N(c4ccccc4)C(=O)C3N2Nc2ccccc2F)c2ccccc21 (stereo not given),0.799,-0.626 (inactive),-0.169 (inactive),-1.6 (inactive),2.51,1.01 (inactive),-0.138,-0.872,-0.382,-0.146,1.76,-0.167,0.483,-1.68 (inactive),-0.191,-0.0798,-0.801,-0.638,-1.18,-0.551
C=CC[C@]1(C(=O)N(C)C)COC(c2ccc(OCCCO)cc2)=N1,1.36,0.0794 (inactive),-2.04 (inactive),-0.95 (inactive),2.75,-1.46 (inactive),0.804,-0.39,-0.338,0.367,1.6,0.98,1.26,-0.858 (inactive),0.772,0.248,-0.737,-0.438,-0.0393,0.465
[N-]=[N+]=NCc1ccccc1C[C@]1(C(=O)N2CCCCC2)N=C(c2ccc(OCCCO)cc2)O[C@H]1c1ccccc1,0.762,0.202 (inactive),-1.1 (inactive),22.5 (active),2.46,1.31 (inactive),0.124,0.0914,0.344,-0.125,0.92,0.484,0.769,-0.44 (inactive),0.567,0.568,-0.761,-0.278,-0.64,0.55
O=C(NCC(F)(F)F)[C@@H]1c2ccccc2C(=O)N(CC23CC4CC(CC(C4)C2)C3)[C@H]1c1ccc(CO)cc1,1.54,-3.48 (inactive),-1.94 (inactive),-1.47 (inactive),1.81,1.37 (inactive),-0.129,1.14,1.1,-0.0902,0.586,-0.0677,-0.217,-1.32 (inactive),0.75,0.804,0.169,0.858,0.26,0.47
COCCOC(=O)N1C(=O)[C@@]2(c3cc(C#CCCO)ccc31)[C@H](c1ccc(O)cc1)N1[C@H](c3ccccc3)[C@H](c3ccccc3)OC(=O)[C@H]1[C@@H]2C(=O)N1CCc2cc(OC)c(OC)cc2C1,1.52,0.47 (inactive),0.511 (inactive),1.23 (inactive),2.45,-0.617 (inactive),-0.0616,1.55,1.06,0.122,1.16,0.058,0.342,0.305 (inactive),1.39,1.31,0.878,1.44,0.993,1.01
COCCOC(=O)N1C(=O)[C@@]2(c3cc(C#CC4(O)CCCCCC4)ccc31)[C@H](c1ccc(OCCO)cc1)N1[C@H](c3ccccc3)[C@H](c3ccccc3)OC(=O)[C@H]1[C@@H]2C(N)=O,1.53,1.29 (inactive),0.926 (inactive),4.69 (inactive),1.67,0.257 (inactive),0.0494,1.52,1.06,-0.013,1.37,0.0809,0.0419,-1.47 (inactive),1.14,1.31,0.883,1.22,0.617,1
